SARS PLP yeast – inhibitors of SARS-CoV papain-like protease in yeast. Potency, µM (top dose mostly 32.9 µM), actives largely listed as activators. 330,000 tested, 0.19% active. S. cerevisiae expressing SARS-CoV PLpro, growth rescue. AID 485353; calls by dose curve; further: nearly all actives have a fitted effect of over 55% in size
AMA1-RON2 inh – AMA1-RON2 (P. falciparum) interaction inhibition | 360,000 tested, 0.2% active | AID 720542 | Potency, µM (doses to about 58.2 µM), usual class: inhibitors | AlphaScreen AMA1-biotinylated RON2 peptide binding; further: nearly all actives have a fitted effect of over 45% in size
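AMA1 (3D7) with his tag at 25 nM final met compounds first, then biotinylated RON2 peptide at 25 nM; detection used donor plus acceptor beads, 10 µg/mL apiece, read by AlphaScreen after 30 min at room temperature.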
Pf growth 96h – P. falciparum growth inhibition at 96 hours; P. falciparum luciferase reporter growth, 96 h; Potency, µM (series often up to 28.7 µM), usual class: inhibitors; 320,000 tested, 6.9% active; AID 504834
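Cell-based qHTS: luciferase-tagged P. falciparum in erythrocytes (2% hematocrit, 0.05% parasitemia final) incubated with compounds for 96 hours, 37 C, 5% CO2; luciferase detection reagent then added and luminescence measured.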
HCV inhibitor – inhibitors of hepatitis C virus infection; Huh7.5.1 HCVcc-Cre infection, luciferase reporter, 44 h; Potency, µM (highest dose often 41.8 µM), most hits filed as inhibitors; 340,000 tested, 3.4% active
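Reporter virus HCVcc-Cre (~0.5 moi) infects cells exposed to compound; seeding density 1,000 cells/well with 4 h settling beforehand. Luminescence, 15 sec read, taken 44 h post-infection following a 15 min RT substrate incubation.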
NS1 inh – influenza NS1 inhibition; Potency, µM (titrated, usually from 46.1 µM); 270,000 tested, 0.4% active; calls by dose curve; further: actives are rising curves; nearly all actives have a fitted effect of over 50% in size
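Compounds were scored for reversing the slow growth caused by influenza A NS1 in S. cerevisiae, measured by optical density at 600 nm. Assay medium contained 2% galactose at pH 6.0; NS1-free yeast of the same strain were the positive control.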
Pf growth 48h – inhibits P. falciparum growth in the first generation, 48 h | 310,000 tested, 5.9% active | Potency, µM (doses to about 28.7 µM), most hits filed as inhibitors | AID 504832 | P. falciparum luciferase growth in erythrocytes, 48 h
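Luciferase-expressing P. falciparum in infected erythrocytes (2% hematocrit, 0.1% parasitemia final) in RPMI 1640/0.5% Albumax were exposed to compound for 48 hours at 37 C, 5% CO2; growth read as luminescence.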
A number is an active result; . = inactive; ? = inconclusive; / = no result shown; [ ] = dose if it differs, or a comment. The list is not random: actives were taken first. Their share in the collection is about 12%. Unless noted, the call rests on the fitted dose curve; in most records, active means well fitted curve in the direction sought with a large enough effect; inconclusive means small, poorly fitted or top-dose-only effect, or another doubt; inactive means no such curve, though single readings can be large; an effect the other way counts as inactive or inconclusive.

SMILES | SARS PLP yeast | AMA1-RON2 inh | Pf growth 96h | HCV inhibitor | NS1 inh | Pf growth 48h
COc1cc(/C=C2\SC(=O)N(CCN)C2=O)ccc1OS(=O)(=O)c1cc(C)ccc1C | . | . | . | 13µM | / | .
CC(C)CCN(Cc1ccco1)S(=O)(=O)c1ccc(-c2ccc(=O)[nH]n2)s1 | . | . | . | ? | . | .
CC(C)CCOc1ccc(C2CC(=O)N(C)C2=O)cc1 (stereo not given) | . | . | . | . | . | .
CCCCn1c(SCc2nc3ccccc3s2)nc2ccccc2c1=O | . | . | . | ? | . | .
CC(NC(=O)C1CCN(C(=O)Nc2ccccc2)CC1)c1ccc(Cl)cc1 (stereo not given) | . | . | . | . | / | ?
CC1OC(OC2C(O)CC(OC3C(O)CC(OC4CCC5(C)C(CCC6C5CCC5(C)C(C7=CC(=O)OC7)CCC65O)C4)OC3C)OC2C)CC(O)C1O (stereo not given) | / | / | 4.8µM | / | / | 15µM
COc1ccc(-n2cc(-c3ccccc3)c3c(=O)[nH]cnc32)cc1 | . | ? | 10µM | . | . | .
O=C(C[n+]1cccc(/C=N/O)c1)NC(=O)Nc1ccccc1 | / | . | / | / | / | /
O=C(NNc1ncnc2ccccc12)c1cccc(Cl)c1 | . | . | . | . | . | .
Cc1ccc(OCCC(=O)OCC(=O)Nc2c(C)nn(-c3ccccc3)c2C)cc1 | . | . | . | . | / | .
O=C(N/N=C/c1cccc([N+](=O)[O-])c1)c1cc2ccccc2o1 | . | . | ? | 11µM | . | .
COCCNC(=O)C(NC(=O)C1CCCCC1)C(C)C (stereo not given) | . | . | 0.74µM | . | / | .
C[N+]12CCC(CC1)C(C(O)(c1ccccc1)c1cccs1)C2 (stereo not given) | . | . | 2.6µM | . | . | 12µM
S=C(Nc1ccc(Cl)cc1)N(CCCN1CCOCC1)Cc1cccs1 | . | . | ? | . | . | .
Cc1ccc(-c2cc(C(=O)Nc3cccnc3)c3ccccc3n2)s1 | . | . | ? | . | . | 2.6µM
CCOC(=O)C(NC(=O)c1ccc(OC)cc1)(Nc1cc(C)on1)C(F)(F)F (stereo not given) | . | . | . | . | . | .
Cc1ccc(Nc2nc(N)nc(CN3CCN(Cc4ccc5c(c4)OCO5)CC3)n2)c(C)c1 | . | . | ? | ? | . | 11.7µM
O=C(c1cnc2n(c1=O)CCS2)N(c1ccccc1)C1CCCCC1 | . | . | 6.6µM | . | . | ?
O=C(c1ccc(F)cc1)N1CCN(c2cc(=O)[nH]nc2-c2ccccc2)CC1 | . | . | ? | . | . | ?
COc1ccccc1CNC(=O)CCC(=O)N1Cc2cccc(OC)c2Oc2ncccc21 | . | . | 9.28µM | . | . | .
Cc1cccc(NC(=S)NC(NC(=O)c2ccco2)C(Cl)(Cl)Cl)c1 (stereo not given) | . | . | / | . | . | 13µM
O=C(CNc1ccc(F)cc1)N/N=C/c1c(O)ccc2ccccc12 | . | . | . | ? | . | /
Cc1cc(C)c(C)c(C(=O)CSc2nnc(-c3ccc4[nH]c(C)c(C)c4c3)o2)c1C | ? | . | ? | ? | . | 13µM
CCn1c(/C=C/c2ccccc2)nc2ccccc21 | . | . | . | 7.9µM | . | .
O=[N+]([O-])c1cccc(-c2nc(N3CCOCC3)c3ccccc3n2)c1 | . | / | . | / | . | .
SMILES | SARS PLP yeast | AMA1-RON2 inh | Pf growth 96h | HCV inhibitor | NS1 inh | Pf growth 48h
CC(C)NC(=O)CN1CCN(Cc2nc(C(c3ccccc3)c3ccccc3)no2)CC1 | . | . | . | . | . | 9.3µM
CCOP(=O)(c1ccccc1)c1nc(-c2ccc(F)cc2)oc1N1CCCCC1 (stereo not given) | . | . | .[5.75 µM] | . | . | 9.3µM
COc1ccc(Cc2nnc(SCC(=O)N3CCCCC3)o2)cc1 | . | . | . | . | . | .
CSc1nc(NCc2ccco2)c2ccccc2n1 | . | . | . | . | . | /
Cc1nn(-c2ccccc2)c(C)c1/C=N/Nc1nc2ccccc2[nH]1 | . | ? | ? | ? | ? | 0.586µM
O=C(O)C(O)(c1ccccc1)C1CCCCC1 (stereo not given) | . | . | ? | . | . | .
CCN(CC)CC#CCOC(=O)[C@@](O)(c1ccccc1)C1CCCCC1 | / | / | 12µM | / | / | ?
O=C(CN1C(=O)NC2(CCCC2)C1=O)N1CCN(S(=O)(=O)c2cccc(C(F)(F)F)c2)CC1 | . | . | . | . | / | .
COc1ccc2cc3c(N)nn(C(=O)c4ccccc4Cl)c3nc2c1 | . | . | ? | ? | . | 8.3µM
CN(C)CCCN(C(=O)c1ccc2c(c1)CCCC2)c1nc2ccc(F)cc2s1 | . | ? | ? | 7.9µM | . | 8.3µM
CC(C)(C)c1ccc(O)c(N)c1 | . | / | 13µM | / | . | ?
CCN1CCN(C(=O)C(C)Sc2nc3nc(C)cc(C)n3n2)CC1 (stereo not given) | . | . | / | . | / | /
O=C(c1sc2cc(Cl)ccc2c1Cl)N1CCN(CCc2ccccn2)CC1 | . | . | . | ? | . | .
CCOC(=O)c1cc(-c2ccc(OC)cc2OC)nn1-c1ccc(C(=O)O)cc1 | . | . | ? | . | . | .
COc1ccccc1CNC(=O)Cn1nc(C(F)(F)F)cc1C | . | . | 15µM | . | / | 12µM
COc1cccc(C(=O)C2CN(c3ccccc3)CC2c2ccc(Cl)cc2)c1 (stereo not given) | . | . | 10µM | . | . | 10µM
O=C(NCC1CCCO1)c1cc(Br)c(Br)s1 (stereo not given) | . | . | . | . | . | .
Cc1cc(C(F)(F)F)nn1CC(=O)NCc1ccccc1 | . | . | 7.4µM | . | . | /
Cc1cccn2c(=O)c(/C=C(\C#N)S(=O)(=O)c3ccccc3)c(Oc3ccc(Cl)cc3)nc12 | . | . | 12µM | ? | . | ?
O=[N+]([O-])c1cccc(/C=N/N2CCN(Cc3ccccc3)CC2)c1 | . | . | ? | . | / | .
COC(=O)c1ccc(NC(=O)c2ccc3c(c2)OCO3)cc1 | . | . | 15µM | ? | . | .
CC(OC(=O)Cn1cnc2c1c(=O)n(C)c(=O)n2C)C(=O)NC(C)c1ccc(Cl)cc1Cl (stereo not given) | . | . | . | . | / | ?
O=C(O)[C@@H]1[C@H]2C[C@H]3c4[nH]c5ccccc5c4CCN3C[C@@H]2CC[C@@H]1O | / | . | 7.4µM | . | / | ?
Nc1ccc(C(=O)Nc2nccs2)cc1 | . | . | . | . | . | .
Clc1ccc(-c2n[nH]c3c2CCCC3)cc1 | . | . | . | 10µM | / | .
Cc1ccc(O)c(C(=O)c2cc(C(=O)NCCC(C)C)c(=O)n(CCC(C)C)c2)c1 | . | . | 3.3µM | 10µM | / | ?
CCN1CCN(C(=O)C(Cc2ccccc2)NC(=O)c2ccc(Cl)c(S(=O)(=O)N(C)C)c2)CC1 (stereo not given) | . | . | / | . | / | /
